The values that follow come from PubChem BioAssay (NCATS).

Assay [1] has as its target Lysosomal acid glucosylceramidase (Homo sapiens) (UniProt P04062). In words: Glucocerebrosidase-p2 (AID 348; in the data active means potency below about 10 µM; further: potency means the concentration at half of the fitted maximal effect). As to conditions: purified GBA, blue fluorogenic substrate, 40 min. An outline of the steps:
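Compounds titrated from 0.6 nM upwards against 0.2 nM enzyme in pH 5.9 citric acid/KH2PO4, taurocholate, tween-20; blue fluorogenic substrate 80 uM, 40 min room temperature, stopped and read Ex 365/Em 440 for AC50.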

The target in assay [2] is Cytochrome P450 1A2 (Homo sapiens) (UniProt P05177). The assay is described as follows: p450-cyp1a2 (AID 410; calls by dose curve; further: potency means the concentration at half of the fitted maximal effect). As to conditions: recombinant CYP1A2, luciferin-ME demethylation, luminescence; series mostly up to 11.4 µM. A digest of the protocol:
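Human CYP1A2 (20nM) demethylated Luciferin-ME at its Km (100uM) in 100mM KPO4. After 10 min compound preincubation, NADPH regeneration ran the reaction 60 min at room temperature. Luciferin was read by luminescence, normalized to 57 uM furafylline.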

Assay [3] is described as follows: Cell Viability - Jurkat (AID 426;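 active means dose-dependent loss of cell ATP signal giving a full or clear fitted curve, ranked by lower potency value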; further: potency means the concentration at half of the fitted maximal effect). As to conditions: qHTS. An outline of the steps: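 Jurkat (clone E6-1, human T-cell leukemia) cells, 5000/well in complete medium, were exposed to compound for 40 hr at 37 °C. Viability was read as intracellular ATP by CellTiter-Glo luminescence; AC50 came from Hill fits of concentration-response data.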
The nature of assay [4]: Cell Viability - Hek293 (AID 427;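 active means compounds whose dose-response curve shows a full or clear partial loss of cell viability, called from curve shape rather than a numeric limit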;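 further: potency means the concentration at half of the fitted maximal effect; cells exposed to compound for 40 hours at 37 °C before reading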). To be noted: qHTS. An outline of the steps:
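Luminescent ATP read-out (CellTiter-Glo, 20 min RT) after 40 hr compound exposure at 37 °C in complete medium. Signal normalized to DMSO (basal) and 100 uM tamoxifen (100% inhibition); concentration-response fitted with the standard Hill equation to give AC50.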

Assay [5] in a line: Cell Viability - HepG2 (AID 433; calls by dose curve;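 further: potency means the concentration at half of the fitted maximal effect; potency for ATP loss meaning cytotoxicity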). To be noted: qHTS. A digest of the protocol:
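ATP luminescence (CellTiter-Glo) after 40 h compound exposure, 37 °C, HepG2, 1500 cells/well, complete medium. Normalized: DMSO = basal, 100 uM tamoxifen = 100% inhibition. AC50 via standard Hill equation.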
A general note: qHTS replaces the single test concentration by a dilution series.

A short description of assay [6]: Stat Signaling Pathway (AID 446; active means well fitted curve in either direction with a large enough effect, not every such curve was filed as active;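 further: ME-180 cervical cancer cells given 40 pM IL-6 alongside compound; SIE-controlled beta-lactamase reporter measured as 460/530 nm FRET emission ratio; on the % scale 0 is the no-effect control and ±100 the full control effect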). To be noted: ME-180 (cervical carcinoma) SIE beta-lactamase reporter, IL-6 stimulated, 5 h; at 7.69 µM (top of the series) unless noted. An outline of the steps:
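ME-180 SIE-bla cells; overnight plating; cpd + IL-6 40 pM, 5 h, 37 C; LiveBLAzer 2.5 h RT; 460/530 nm emission ratio. Normalized to 300 pM IL-6 and 125 nM JAK inhibitor controls.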

In assay [7] the target is Glucocorticoid receptor (Homo sapiens) (UniProt P04150). In words: GR-GFP Redistribution (AID 450;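 active means compounds whose dose series gives a full or clear partial fitted curve of increased nuclear translocation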; further: potency means the concentration at half of the fitted maximal effect). As to conditions: U2OS GR-GFP nuclear translocation, laser cytometry, 2 h.
For assay [8] the target is unchanged. The assay is described as follows: GR-EFC Redistribution (AID 451; calls by dose curve; further: potency means the concentration at half of the fitted maximal effect). As to conditions: CHO-K1 GR-EFC translocation, beta-gal luminescence, 2 h. A digest of the protocol:
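Translocation of GR-ED fusion to nuclear EA restores b-gal, read by luminescence after 1 h room-temperature detection. Engineered CHO-K1 biosensor cells, 1,000/well, exposed 2 h at 37 C to titrations up to 46 uM final.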

A short description of assay [9]: Cell Viability - N2a (AID 540). Further: potency means the concentration at half of the fitted maximal effect; nearly all actives have a fitted effect of over 45% in size. As to conditions: N2a mouse neuroblastoma cell viability; activity change, negative = cytotoxicity: at 92.2 µM (top of the series). A digest of the protocol: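 Mouse neuroblastoma N2a cells (1500/well) were preincubated 5 hr at 37 °C, then exposed to compounds for 40 hr at 37 °C in complete medium. Viability was read as intracellular ATP by CellTiter-Glo luminescence; AC50 from Hill fits.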

A short description of assay [10]: Cell Viability - NIH 3T3 (AID 541). Further: potency means the concentration at half of the fitted maximal effect; nearly all actives have a fitted effect of over 25% in size. To be noted: NIH 3T3 cell viability, qHTS; activity change, negative = cytotoxicity: at 92.2 µM (top of the series). An outline of the steps: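 NIH 3T3 mouse embryo fibroblasts (1000 cells/well) were plated in complete medium and treated with compound for 40 hr at 37 °C. Viability was read as intracellular ATP by CellTiter-Glo luminescence; AC50 values came from Hill-equation fits of concentration-response data.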

The nature of assay [11]: Cell Viability - HUV-EC-C (AID 542). Further: potency means the concentration at half of the fitted maximal effect; nearly all actives have a fitted effect of over 35% in size. As to conditions: HUV-EC-C endothelial cell viability, qHTS; series mostly up to 92.2 µM. A digest of the protocol: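 HUV-EC-C normal human vascular endothelial cells, 1000 cells/well, pre-incubated 5 hr at 37 °C, then exposed to compounds for 40 hr at 37 °C in complete medium. Viability measured as intracellular ATP by CellTiter-Glo luminescence; AC50 from Hill fits.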

Assay [12] can be described thus: Cell Viability - H-4-II-E (AID 543). Further: potency means the concentration at half of the fitted maximal effect; nearly all actives have a fitted effect of over 35% in size. To be noted: H-4-II-E rat hepatoma viability; series mostly up to 92.2 µM. An outline of the steps: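 Rat hepatoma H-4-II-E cells (1500/well) were plated, incubated 5 hr at 37 °C, then exposed to compounds for 40 hr at 37 °C. Cellular ATP was read by CellTiter-Glo luminescence; AC50 came from Hill-equation fits of concentration-response data.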

Assay [13] in a line: Cell Viability - SH-SY5Y (AID 544). Further: nearly all actives have a fitted effect of over 55% in size. As to conditions: SH-SY5Y neuroblastoma cell viability; viability change, negative = cytotoxic: at 92.2 µM (top of the series). A digest of the protocol:
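Human neuroblastoma SH-SY5Y cells (1500/well) in complete medium were exposed to compounds for 40 hr at 37 °C; intracellular ATP was then quantified by CellTiter-Glo luminescence after 20 min at room temperature. AC50 came from Hill-equation concentration-response fits.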

Assay [14] is described as follows: Cell Viability - Mesenchymal (AID 546).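 Further: potency means the concentration at half of the fitted maximal effect; cells exposed to compound for 40 hours before reading.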 As to conditions: mesenchymal cells viability, qHTS; activity change, negative = cytotoxicity: at 91.7 µM (top of the series). An outline of the steps: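 AC50 values reflect the drop in intracellular ATP in a human kidney mesenchymal line derived from normal glomeruli. Treatment lasts 40 hr at 37 °C in complete medium, and the signal comes from CellTiter-Glo luminescence.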

In assay [15] the target is 3',5'-cyclic-AMP phosphodiesterase 4B (Homo sapiens) (UniProt Q07343). In words: qHTS Assay for Inhibitors of PDE-IV (AID 607; active means well fitted activation curve with a large enough effect in the main read-out, with a control signal flat, not every such curve was filed as active; further: % of control where 0% means no effect). As to conditions: HEK293 ACTOne CNG channel cells, membrane potential fluorescence; series mostly up to 22.9 µM. A digest of the protocol: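 ACTOne HEK293 cells carry a modified cAMP-gated CNG channel and express endogenous PDE4; plated 1000 cells/well, compounds up to 22.9 uM final. Membrane-potential dye fluorescence (ex 535/em 590) was read; parental cells received 10 uM forskolin + 100 uM RO 20-1724.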

Assay [16] can be described thus: Cellular Toxicity (caspase-3) HepG2 (AID 654).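 Further: cells exposed to compound for 16 hours before reading; 0% = DMSO alone and 100% = caspase signal from 100 µM tamoxifen.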 As to conditions: HepG2 caspase-3 activation, luminescence; series mostly up to 92.2 µM. A digest of the protocol: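 HepG2 cells (1500/well) in complete medium were treated with compounds for 16 hr at 37 °C. Caspase-3/7 activity was then read as luminescence from peptide-aminoluciferin cleavage. AC50 came from Hill fits, normalized to DMSO and 100 uM tamoxifen.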

Assay [17] in a line: Cellular Toxicity (caspase-3) Jurkat (AID 655).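 Further: cells exposed to compound for 16 h at 37 °C before reading.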 To be noted: Jurkat caspase-3 activation, luminescence; caspase-3 activation: at 92.2 µM (top of the series), DMSO = 0%, tamoxifen = 100%. An outline of the steps:
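Luminescent caspase-3/7 readout (aminoluciferin substrate cleavage) in human T-cell leukemia Jurkat cells after 16 hr compound exposure. Concentration-response normalized to DMSO and 100 uM tamoxifen; AC50 by standard Hill equation.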

Assay [18] is described as follows: Cellular Toxicity (caspase-3) HUV-EC-C (AID 656). As to conditions: HUV-EC-C cells, caspase-3 activation (apoptosis); series mostly up to 92.2 µM. An outline of the steps:
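Luminescent caspase-3/7 activation (aminoluciferin substrate cleavage) in HUV-EC-C cells after 16 hr compound exposure, 37°C. Signal normalized to DMSO basal and 100 uM tamoxifen as 100%; AC50 from concentration-response fitted with the Hill equation.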

Assay [19] is described as follows: Cellular Toxicity (caspase-3) SHSY5Y (AID 657).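 Further: cells exposed to compound for 16 hours at 37 °C.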 To be noted: SH-SY5Y caspase-3 activation; series mostly up to 91.7 µM. An outline of the steps:
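Luminescent caspase-3/7 readout (aminoluciferin release) in SH-SY5Y cells after 16 h compound exposure in complete medium. Activity scaled between DMSO basal and 10 uM staurosporine as 100%; concentration-response fitted to Hill equation for AC50.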

Values without a mark were called inactive. Results filed as inconclusive are left out. Activity calls are given as the source filed them. Unless noted, the call rests on the fitted dose curve; in most records, active means well fitted curve in the direction sought with a large enough effect; inconclusive means small, poorly fitted or top-dose-only effect, or another doubt; inactive means no such curve, though single readings can be large; an effect the other way counts as inactive or inconclusive. Bounds are passed on as bounds.

Chain of Glucocorticoid receptor (Homo sapiens) (P04150 whole entry, looked up): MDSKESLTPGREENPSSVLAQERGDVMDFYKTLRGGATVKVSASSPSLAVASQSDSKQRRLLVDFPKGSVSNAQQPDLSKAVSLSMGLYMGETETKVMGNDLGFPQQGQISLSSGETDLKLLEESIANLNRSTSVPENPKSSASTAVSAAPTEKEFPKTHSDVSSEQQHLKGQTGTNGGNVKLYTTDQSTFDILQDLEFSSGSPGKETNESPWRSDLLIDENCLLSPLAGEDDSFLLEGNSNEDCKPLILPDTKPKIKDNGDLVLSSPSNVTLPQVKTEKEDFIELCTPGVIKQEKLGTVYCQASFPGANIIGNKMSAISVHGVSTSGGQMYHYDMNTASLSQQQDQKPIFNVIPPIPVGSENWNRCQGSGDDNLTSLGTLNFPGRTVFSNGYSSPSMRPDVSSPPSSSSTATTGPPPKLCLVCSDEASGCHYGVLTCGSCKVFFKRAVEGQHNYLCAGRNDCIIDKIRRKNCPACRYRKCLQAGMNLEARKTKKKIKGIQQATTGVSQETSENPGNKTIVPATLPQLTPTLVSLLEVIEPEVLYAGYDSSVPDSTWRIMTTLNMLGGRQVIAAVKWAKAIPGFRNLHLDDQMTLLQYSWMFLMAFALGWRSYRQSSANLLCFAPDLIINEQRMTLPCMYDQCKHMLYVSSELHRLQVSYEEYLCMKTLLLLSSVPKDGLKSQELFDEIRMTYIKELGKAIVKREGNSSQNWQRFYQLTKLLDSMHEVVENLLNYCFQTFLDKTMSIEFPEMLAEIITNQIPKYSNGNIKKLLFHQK
Chain of Cytochrome P450 1A2 (Homo sapiens) (P05177 whole entry, looked up): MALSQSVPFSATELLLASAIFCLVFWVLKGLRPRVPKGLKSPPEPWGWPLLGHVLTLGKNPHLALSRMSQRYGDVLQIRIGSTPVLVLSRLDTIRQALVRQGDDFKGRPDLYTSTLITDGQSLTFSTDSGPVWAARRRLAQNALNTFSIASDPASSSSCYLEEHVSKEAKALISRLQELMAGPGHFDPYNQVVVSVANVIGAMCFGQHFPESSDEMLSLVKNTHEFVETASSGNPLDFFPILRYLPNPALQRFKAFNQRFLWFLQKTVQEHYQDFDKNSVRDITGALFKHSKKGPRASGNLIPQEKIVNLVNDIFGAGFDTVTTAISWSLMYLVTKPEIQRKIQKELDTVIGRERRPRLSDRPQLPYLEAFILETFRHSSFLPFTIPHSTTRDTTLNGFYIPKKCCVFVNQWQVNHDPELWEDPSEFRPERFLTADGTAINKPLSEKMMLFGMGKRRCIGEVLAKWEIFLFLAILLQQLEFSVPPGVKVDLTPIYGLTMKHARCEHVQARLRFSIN
Chain of 3',5'-cyclic-AMP phosphodiesterase 4B (Homo sapiens) (Q07343 whole entry, looked up): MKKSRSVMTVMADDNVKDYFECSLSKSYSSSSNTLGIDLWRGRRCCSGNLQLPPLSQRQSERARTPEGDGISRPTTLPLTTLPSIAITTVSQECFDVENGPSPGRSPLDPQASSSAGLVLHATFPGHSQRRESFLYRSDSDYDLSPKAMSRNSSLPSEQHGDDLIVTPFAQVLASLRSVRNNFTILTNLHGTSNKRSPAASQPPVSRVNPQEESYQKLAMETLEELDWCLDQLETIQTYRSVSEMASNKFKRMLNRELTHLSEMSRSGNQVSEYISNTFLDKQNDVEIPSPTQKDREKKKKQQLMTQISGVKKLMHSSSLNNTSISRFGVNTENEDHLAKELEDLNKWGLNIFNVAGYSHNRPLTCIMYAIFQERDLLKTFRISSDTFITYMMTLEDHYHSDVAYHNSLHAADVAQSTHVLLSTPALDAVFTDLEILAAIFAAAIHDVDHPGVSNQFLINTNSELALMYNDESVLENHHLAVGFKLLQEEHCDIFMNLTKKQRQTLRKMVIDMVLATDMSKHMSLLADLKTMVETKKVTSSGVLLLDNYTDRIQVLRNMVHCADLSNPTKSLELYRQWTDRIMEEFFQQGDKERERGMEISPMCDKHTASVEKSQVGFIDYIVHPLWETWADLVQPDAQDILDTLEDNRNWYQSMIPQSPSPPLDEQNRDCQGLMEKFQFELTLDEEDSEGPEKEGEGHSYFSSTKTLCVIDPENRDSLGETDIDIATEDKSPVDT
Chain of Lysosomal acid glucosylceramidase (Homo sapiens) (P04062 whole entry, looked up): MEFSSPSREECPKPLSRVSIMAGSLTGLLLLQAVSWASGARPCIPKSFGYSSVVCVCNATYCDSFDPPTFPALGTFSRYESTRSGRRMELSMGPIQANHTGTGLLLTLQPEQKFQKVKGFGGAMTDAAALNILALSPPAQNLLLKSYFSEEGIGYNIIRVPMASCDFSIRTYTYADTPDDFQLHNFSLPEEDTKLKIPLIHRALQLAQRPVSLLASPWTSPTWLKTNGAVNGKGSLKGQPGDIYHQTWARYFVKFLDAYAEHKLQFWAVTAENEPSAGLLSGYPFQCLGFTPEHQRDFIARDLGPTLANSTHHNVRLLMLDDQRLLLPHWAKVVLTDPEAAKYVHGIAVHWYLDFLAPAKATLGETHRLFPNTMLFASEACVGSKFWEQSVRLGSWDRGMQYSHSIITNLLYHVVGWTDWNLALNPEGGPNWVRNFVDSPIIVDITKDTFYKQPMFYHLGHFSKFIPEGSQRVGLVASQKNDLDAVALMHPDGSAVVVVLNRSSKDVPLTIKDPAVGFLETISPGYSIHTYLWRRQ

As to `N=C1C=CC(=C(c2ccc(N)cc2)c2ccc(N)cc2)C=C1`, the Potency was above 11.4 µM in assay [1]; 3.98 µM (active) in assay [2]; 15.1 µM (active) in assay [3]; 19.6 µM (active) in assay [4]; 18.6 µM (active) in [5]; above 46 µM in assay [7]. Besides, the Potency was above 9.22 µM in assay [8]; 3.98 µM (active) in assay [9]; 3.16 µM (active) in assay [10]; 20 µM (active) in assay [11]; 31.6 µM (active) in assay [12]; 7.94 µM (active) in assay [14]. Also, in assay [6], the activity, negative = inhibition was -20.9%. Also, the viability change, negative = cytotoxic in [13] was -99.9% (active). Moreover, the Potency entry in assay [15], in assay [16], in assay [17], in assay [18] and in assay [19] was “inactive” throughout.
